Measured values as given in PubChem BioAssay (NCI).
The panel holds about 83,000 compounds, 20% with a hit somewhere; the sample as a whole holds those more often.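 Cells were grown in 96-well plates and exposed to the test compound at a single concentration for 48 hours; results are reported as percent growth, with values below 10 considered active.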 Active and inactive are the calls of the source.

system: UACC-62 melanoma; assay: NCI-60 one-dose screen, 48 h (100 = growth as untreated, 0 = no growth, -100 = all killed); conditions: 10 µM unless noted

Structure (SMILES)	growth
CC(O)C(NC(=O)C1CCCN1C(=O)CNC(=O)C1CC(=O)NCC(=O)NC(Cc2c[nH]c3ccccc23)C(=O)NC(Cc2ccc(O)cc2)C(=O)NCC(=O)NC(CO)C(=O)NC(CCC(N)=O)C(=O)NC(Cc2c[nH]c3ccccc23)C(=O)N1)C(=O)NCC(=O)NC(CCC(N)=O)C(=O)NC(CCCNC(=N)N)C(=O)NC(CC(=O)O)C(=O)O (stereo not drawn)	94.9% (inactive)
COc1ccc(C(=O)/C=C/c2ccc(OCc3ccc(Cl)cc3)c(OC)c2)cc1OC	52.6% (inactive)
c1ccc(CNc2ncnc3ccc(-c4cnc5[nH]ncc5c4)cc23)cc1	76% (inactive)
O=C(CCN1C(=O)/C(=C/c2ccccc2)SC1=S)N1CCOCC1	78.8% (inactive)
OC1CCN(CCCOc2c3ccccc3nc3c2oc2ccc(Cl)cc23)CC1	-19.5% (active)
CN1C(=O)N(c2ccccc2)C2N=C(N/N=C/c3ccccc3)SC21 (stereo not drawn)	44.4% (inactive)
CN(C)c1ccc(-c2c(NC(C)(C)C)nc3c(OCCc4ccccc4)cccn23)cc1	35.1% (inactive)
CN1C(=S)N(C)C2C1NN=C1SC(c3ccccc3)=CC(=O)N12 (stereo not drawn)	78.3% (inactive)
C#Cc1nc(C2=C(C)C(=N\O)/C(=N/O)C2)cs1	91.8% (inactive)
C[C@@H](Nc1c(C#N)cnc2ccc(-c3cnc(N)nc3)cc12)c1ccccc1	-9.74% (active)
O=C1Nc2ccc(Cl)cc2/C1=C/c1ccc(OCC(=O)c2ccc(Br)cc2)cc1	83.4% (inactive)
CCN1C(=S)N(CC)C2C1N=C(SC)N2/N=C/C=C/c1ccccc1[N+](=O)[O-] (stereo not drawn)	85.1% (inactive)
NS(=O)(=O)c1cccc(Nc2nc(SCC(=O)c3ccc(Cl)cc3)nc3ccccc23)c1	62.6% (inactive)
O=C(CN1C(=O)/C(=C/c2ccccc2)SC1=S)N1CCOCC1	93.4% (inactive)
Nc1c(C(=O)Nc2ccc(Cl)cc2)sc2nc(-c3cnccn3)cc(-c3cccs3)c12	69.5% (inactive)
COc1ccccc1C(=O)CSc1nc(Nc2ccc(S(N)(=O)=O)cc2)c2ccccc2n1	88.6% (inactive)
Clc1ccc(Cc2nnc3sc(-c4cccnc4)nn23)cc1	91.1% (inactive)
Cc1c(NC(=O)CSc2nc3sc4c(c3c(=O)n2-c2ccc(Cl)cc2)CCCC4)c(=O)n(-c2ccccc2)n1C	83.1% (inactive)
CCOC(=O)c1c(Nc2ccccc2)nn2c(N)c(C#N)c(-c3ccc(OC)cc3)nc12	80.4% (inactive)

Structure (SMILES)	growth
N=C1CC(=O)NN1C(=O)CSc1nc2sc3c(c2c(=O)n1-c1ccc(Cl)cc1)CCCC3	93.9% (inactive)
Clc1ccc2c(NCCCn3ccnc3)c3oc4ccc(Cl)cc4c3nc2c1	94.6% (inactive)
CCN1C(=S)N(CC)C2C1NN=C1SC(c3ccccc3)=CC(=O)N12 (stereo not drawn)	92.6% (inactive)
COc1ccc(COc2ccc(/C=C3/C(=O)Nc4cc(Cl)ccc43)cc2)cc1	88.6% (inactive)
COC(=O)C(C)NS(=O)(=O)/N=C1\NC(=O)NC1=C(Cl)Cl (stereo not drawn)	91.9% (inactive)
CC(=O)Oc1ccccc1C(=O)Nc1cc(C(C)C)ccc1C	16.9% (inactive)
COc1ccc(N/N=C/c2c(-c3ccc(S(C)(=O)=O)cc3)nc3ccccn23)cc1	10.8% (inactive)
O=C(CSc1nc2sc3c(c2c(=O)n1-c1ccc(Cl)cc1)CCCC3)N/N=C/c1ccc(F)cc1	97% (inactive)
CC(C)NC(=O)c1cc(-c2ccc(NC(=O)Nc3ccc(N4CCOCC4)c(C(F)(F)F)c3)cc2)nc2cccnc12	75.3% (inactive)
O=C(CCN1C(=O)/C(=C/c2ccccc2F)SC1=S)N1CCOCC1	82.7% (inactive)
O=C1Nc2cc(Cl)ccc2/C1=C\c1ccc(OCc2ccc([N+](=O)[O-])cc2)cc1	67.8% (inactive)
CCN(CC)c1ccc(C=O)c(OCc2cn(CC(=O)Nc3ccc(Cl)cc3)nn2)c1	58% (inactive)
CCCC(=O)NC(c1ccc2c(c1)OC(F)(F)O2)c1cc(C)c2cccnc2c1O (stereo not drawn)	-16.7% (active)
C[C@@H]1CN(c2ccc3ncc(C#Cc4cncc(C(=O)Nc5ccc(CN6CCN(C)CC6)c(C(F)(F)F)c5)c4)n3n2)C[C@H](C)O1	-65.9% (active)
COc1cc(OC)c(C2SCC(=O)N2Nc2ncnc3ccccc23)cc1OC (stereo not drawn)	97.6% (inactive)
CN(C)CCCOc1c2ccc(Cl)cc2nc2c1oc1ccccc12	-73.8% (active)
C#C[C@]1(O)CC[C@H]2[C@@H]3CC=C4c5sc(Nc6ccc(Cl)cn6)nc5CC[C@]4(C)[C@H]3CC[C@@]21C	28.3% (inactive)
COc1cc2cc(Oc3ccc(NC(=O)c4cccc(C(F)(F)F)c4)cc3)c(C)nc2cc1OCCN1CCCCC1	-65.8% (active)
Cc1ccc(C(=O)Nc2cccc(C(F)(F)F)c2)cc1Nc1nc(-c2cnccn2)nc2c1cnn2C	17.9% (inactive)
